Laboratory results published in PubChem BioAssay AID1259312 (Keith Lab, Institute of Cancer Science, University of …, 2017).
The campaign covered roughly 4,500 compounds. About 200 (4.4%) were called active. Shown is part of a subset that was picked to be rich in actives. Values without a mark were called inactive.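 Rule for the calls: active = cell survival measured by absorbance rises more than 2.5-fold over infected cells without compound; inactive = the rest.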

Assay: survival after telomere uncapping, modulators, primary screen, cell-based (AID 1259312);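 note: virus expresses mutant telomerase RNA that uncaps telomeres and kills cells; compound added 2 days after infection so exposure lasts 3 days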
Details: HCT116 + Ad-hTR-mut, MTT, 5 d; at 10 µM, hits give high values

Row | Compound | fold change
1 | Cc1cc(C)c(C)c(C=C(C#N)C#N)c1C | 1.51
2 | C[C@]12CC[C@H]3[C@@H](CC[C@]4(O)C[C@@H](O)CC[C@]34C=O)[C@@]1(O)CC[C@@H]2C1=CC(=O)OC1 | -23.3
3 | CCNc1nc(Cl)nc(NCC)n1 | 2.5 (active)
4 | CC(=O)OC1CCC2(C)C3CCC4(C)C(CC[C@]4(OC(C)=O)C(C)OC(C)=O)C3CC[C@H]2C1 (stereo not given in full) | 3.25 (active)
5 | CCc1cc(CC)c(C=C(C#N)C#N)c(CC)c1 | 1.07
6 | O=[N+]([O-])c1ccc(N2CCNCC2)c2cccnc12 | -1.29
7 | CC1(C)C(C(=O)Nc2cc(Br)c(Br)c(Br)c2)C1(C)C | -1.03
8 | CCC1CN2CCC1CC2C(O)c1ccnc2ccc(OC)cc12 (stereo not given) | 1.15
9 | COc1cc2c(cc1OC)C(C)NCC2 (stereo not given) | 1.05
10 | O=[N+]([O-])c1ccc(N2CCOCC2)cc1Cl | 4.62 (active)
11 | COc1cc2c(cc1O)CCNC2C (stereo not given) | 4.6 (active)
12 | N#CC(C#N)=Cc1c2ccccc2cc2ccccc12 | 3.81 (active)
13 | Nc1nonc1-c1nn[nH]n1 | -1.38
14 | NC1(Cc2ccc(Cl)cc2)CC1 | -2.29
15 | CC1CN(c2ccccc2[N+](=O)[O-])CCN1 (stereo not given) | 1.8
16 | CC1CN(c2ccc([N+](=O)[O-])c(N3CCOCC3)c2)CCN1 (stereo not given) | -1.03
17 | CCNCCNc1ccc([N+](=O)[O-])c2cccnc12 | -2.62
18 | COCc1c(C)cc(C)c(C=C(C#N)C#N)c1C | -1.04
19 | CN1CCN(c2ccc([N+](=O)[O-])cc2Cl)CC1 | -1.02
20 | N#CC1=C(N)Oc2c(c(=O)oc3ccccc23)C1c1cccc2ccccc12 (stereo not given) | -1.29
21 | O=[N+]([O-])c1ccc(NCCO)c2cccnc12 | -1.59
22 | Cc1cc(C)[n+]2cc(Br)ccc2n1 | 1.21
23 | COc1cc2c(cc1OC)C13CCN4CC5=CCOC6CC(=O)N2C1C6C5CC43 (stereo not given) | 3.18 (active)

Row | Compound | fold change
24 | Nc1nonc1[N+](=O)[O-] | 1.03
25 | N#Cc1c(/N=C/c2c(O)n(Cc3ccco3)c(=O)[nH]c2=O)sc2c1CCCC2 | inactive
26 | O=C1C[C@@H]2OCC=C3CN4CC[C@]56c7ccccc7N1[C@H]5[C@H]2[C@H]3C[C@H]46 | -1.27
27 | CCc1nnc(NC(=O)CCl)s1 | 1.66
28 | COC(=O)Nc1nc2ccccc2[nH]1 | -8.68
29 | O=[N+]([O-])c1ccc(Cl)c2nonc12 | -8.7
30 | N/N=C(\N)c1nonc1N | 3.99 (active)
31 | COC(=O)C(N)CCCN=C(N)N[N+](=O)[O-] (stereo not given) | -1.4
32 | C#CCSc1nc2ccccc2c(=O)n1-c1ccccc1 | -2.72
33 | CCCCc1ccc(C=C(C#N)C#N)s1 | -1.17
34 | CN1CCN(c2ccc([N+](=O)[O-])c3cccnc23)CC1 | -1.27
35 | O=C(CCl)NCc1ccco1 | 1.2
36 | C[C@]12CC[C@H](O)C[C@@H]1CC[C@@H]1[C@@H]2CC[C@]2(C)C(=O)CC[C@@H]12 | 1.18
37 | O=[N+]([O-])c1ccc(NCCO)c2ncccc12 | 2.89 (active)
38 | CC1CN(c2ccc([N+](=O)[O-])cc2[N+](=O)[O-])CCN1 (stereo not given) | 2.15
39 | COc1ccc(CC2NCCc3cc(OC)c(OC)cc32)cc1OC (stereo not given) | -2.4
40 | Clc1ccc2c(N3CCNCC3)ccnc2c1 | -2.13
41 | CCOC(=O)c1c(NC(=O)C2C(C)(C)C2(C)C)sc2c1CCC2 | -1.33
42 | CC1CN(c2ccc([N+](=O)[O-])c3cccnc23)CC(C)N1 (stereo not given) | 3.89 (active)
43 | CN1CCN(c2ccc([N+](=O)[O-])c(N3CCN(C)CC3)c2)CC1 | -1.49
44 | O=C(CCl)Nc1ccccn1 | -1.43
45 | O=c1[nH]c(=O)n(Cc2ccco2)c(O)c1C=NCc1cccs1 | inactive
